A selection: hits, their analogues and other compounds. The true share with any hit is near 8.7%.
JMJD2A Tudor inh: JMJD2A Tudor domain (human) inhibition | O75164 | AlphaScreen JMJD2A-Tudor / H3K4me3 peptide binding | Potency, µM (top dose mostly 114 µM), inactives show top-dose activity change, negative = inhibition, most hits filed as inhibitors | 390,000 compounds, 4.4% hits | AID 504339; further: on the % scale 0 is the no-effect control and ±100 the full control effect; nearly all actives have a fitted effect of over 50% in size
Sfp inh: inhibitors of Bacillus subtilis Sfp phosphopantetheinyl transferase; Biochemical Sfp PPTase activity, qHTS; Q9F4F7; 310,000 compounds, 3.5% hits; Potency, µM, for inactives: largest response in the series, negative = inhibition, hits mostly inhibitors;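 further: the enzyme is Sfp with the accession as filed and its product quenches rhodamine fluorescence; 0% = enzyme reaction without inhibitor and -100% = no enzyme wells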
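Reaction rates are the 30-min fluorescence difference (ex 525, em 598 nm) in wells containing 15 nM Sfp, 5 uM rhodamine-CoA and 12.5 uM BHQ-2-YbbR at pH 7.6 with 10 mM MgCl2.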
ALOX12 inh: blocks human arachidonate 12S-lipoxygenase. P18054. purified 12hLO, xylenol orange hydroperoxide absorbance. Potency, µM (highest dose often 108 µM), without a hit: at the top dose activity change, negative = inhibition, actives largely listed as inhibitors. 580,000 compounds, 1.1% hits. AID 1671190; further: on the % scale 0 is the no-effect control and ±100 the full control effect
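Hydroperoxide product was detected by ferrous iron/xylenol orange as the 573 to 405 nm absorbance ratio. Arachidonic acid at 40 uM (final) was turned over for 30 min at room temperature by 150 nM human 12hLO, pH 7.0 Hepes buffer, after 15 min compound preincubation.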
BAZ2B block: inhibitors of human BAZ2B bromodomain; Q9UIF8; AlphaScreen BAZ2B-H3K14Ac peptide displacement; Potency, µM (doses to about 114 µM), without a hit: at the highest dose activity change, negative = inhibition, actives largely listed as inhibitors; 360,000 compounds, 4.4% hits; further: on the % scale 0 is the no-effect control and ±100 the full control effect; nearly all actives have a fitted effect of over 60% in size
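In this displacement format the biotinylated H3(5-23) peptide acetylated at Lys14 serves as ligand at 50 nM, with BAZ2B at 50 nM in PBS pH 7.4 containing 0.01% Tween-20. Donor and acceptor beads are 10 ug/mL final.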
HP1b binding inh: inhibitors of HP1-beta chromodomain binding to methylated histone tails; AlphaScreen HP1-beta / biotin-H3K9me3 peptide binding; P83916; Potency, µM (series often up to 114 µM), without a hit: top-dose activity change, negative = inhibition, most hits filed as inhibitors; 390,000 compounds, 0.56% hits; further: nearly all actives have a fitted effect of over 70% in size
Target sequence (P83916 whole entry, looked up): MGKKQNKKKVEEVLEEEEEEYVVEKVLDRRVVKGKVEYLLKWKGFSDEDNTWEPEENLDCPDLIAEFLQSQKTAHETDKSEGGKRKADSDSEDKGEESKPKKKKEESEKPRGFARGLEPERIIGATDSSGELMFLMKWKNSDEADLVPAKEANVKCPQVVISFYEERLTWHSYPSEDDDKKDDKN
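AlphaScreen: HP1-beta (50 nM) preformed 30 min with biotin-H3(1-18)K9me3 peptide (50 nM) in PBS pH 7.4, 0.01% Tween-20. Compound added for 30 min at RT, then streptavidin donor/nickel chelate acceptor beads (10 ug/mL) for 30 min.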
G9a block: inhibitors of human histone lysine methyltransferase G9a. Q96KQ7. G9a H3K9 monomethylation, AlphaScreen, 2 h. Potency, µM (titrated, usually from 102 µM), without a hit: at the top dose activity, negative = inhibition, most hits filed as inhibitors. 350,000 compounds, 8.8% hits. AID 504332; further: on the % scale 0 is the no-effect control and ±100 the full control effect; nearly all actives have a fitted effect of over 75% in size
Target sequence (Q96KQ7 913-1193 limits assumed): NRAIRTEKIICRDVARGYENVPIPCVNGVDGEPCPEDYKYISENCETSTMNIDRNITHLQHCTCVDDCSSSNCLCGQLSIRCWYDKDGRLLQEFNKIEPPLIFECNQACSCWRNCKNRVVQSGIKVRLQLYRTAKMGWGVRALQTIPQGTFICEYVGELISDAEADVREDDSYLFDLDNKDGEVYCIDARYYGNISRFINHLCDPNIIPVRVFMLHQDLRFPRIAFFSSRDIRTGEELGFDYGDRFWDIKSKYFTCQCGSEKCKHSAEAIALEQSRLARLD
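Compounds were preincubated with 20 nM G9a for 15 min, after which biotinylated H3K9 peptide (500 nM) and SAM (20 uM) started a 2 h room-temperature reaction. Monomethylated product was quantified by antibody-based AlphaScreen chemiluminescence.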
* hit, by the source's call; ? = inconclusive; . = no result shown; [ ] = another dose, or the depositor's remark. The call rests on the fitted dose curve; in most records, active means well fitted curve in the direction sought with a large enough effect; inconclusive means small, poorly fitted or top-dose-only effect, or another doubt; inactive means no such curve, though single readings can be large; an effect the other way counts as inactive or inconclusive. Potency means the concentration at half of the fitted maximal effect.

SMILES | JMJD2A Tudor inh | Sfp inh | ALOX12 inh | BAZ2B block | HP1b binding inh | G9a block
N#Cc1cccc(CN2CCOC[C@H]2c2ncc(-c3ccc(Cl)cc3)[nH]2)c1 | . | . | -7%[176 µM] | . | . | .
Fc1cccc(CSc2nnc3c(n2)[nH]c2ccccc23)c1 | -14% | 17% | -16% | -10% | 36% | 24%[59 µM]
Cn1cccc1/C=N/NC(=O)c1cc(-c2cccs2)nc2ccccc12 | ? | ? | -29% | 22µM* | ? | 32µM*
Cc1[nH]n(-c2ccccc2)c(=O)c1C=Nc1ccc2[nH]c(=O)[nH]c2c1 | -2% | 10% | -10% | 2% | 24% | ?
CCc1ccc(CNC(=O)C2CCN(S(=O)(=O)N3CC(C)CC(C)C3)CC2)cc1 (stereo unspecified) | -10% | 12% | 4% | 50µM* | 26% | 2%
CCOP(=O)(O)c1ccccc1OCCOc1ccccc1P(=O)(O)OCC | -17% | -7% | -14% | ? | 81% | 45µM*
O=C(/C=C/c1cccc2ccccc12)Nc1ccc(Cl)cc1C(F)(F)F | . | . | 6% | . | . | .
CSc1nnc(NC(=O)c2nc(S(=O)(=O)Cc3ccccc3)ncc2Cl)s1 | 16µM* | -10% | -8% | 45µM* | -2%[57 µM] | 50µM*
CCCc1nnc(NC(=O)c2cc(=O)c3cc(C)cc(C)c3o2)s1 | . | . | -11% | . | . | .
COc1ccc(CCn2c(-c3ccc(C(C)(C)C)cc3)n[nH]c2=S)cc1OC | 18µM* | -5% | ? | -16% | -31% | ?
CCOC(=O)/C(CCC[N+](C)(CC)CC)=N\O | ? | -5% | ? | -32% | ? | 11µM*
O=C(NCc1cccnc1)c1ccc2nc(-c3ccccc3)c(-c3ccccc3)nc2c1 | . | . | 21% | . | . | .
C=CCNC(=S)NS(=O)(=O)c1cccs1 | -28% | 22µM* | 1.1µM* | -24% | -11% | 18µM*
NC(=O)CCNc1ccccc1 | . | . | 1% | . | . | .
CN(C)CCn1c(=S)[nH]c2ccccc2c1=O | 50µM* | ? | ? | -1% | ? | ?
COc1ccc(C(NC(=O)N2CC(C)OC(C)C2)C(Cl)(Cl)Cl)cc1F (stereo unspecified) | ? | 17% | 14% | 10% | 4% | 13%
CC(=O)c1sc2nsc(SCCN3CCCC3)c2c1N | 89µM* | 40µM* | 0% | ? | ? | -75%[59 µM]
COc1ccc(C(=O)COC(=O)c2ccccc2O)c(OC)c1 | ? | . | 59% | 50µM* | 28% | -32%[59 µM]
C#CCOCCOCCOCCNc1nc(N2CCN(C(=O)C([C@@H](C)O)n3cc([C@@H](N)CCCCN)nn3)CC2)nc(N2CCN(C(=O)[C@H](CCCN=C(N)N)n3cc(C(N)[C@@H](C)CC)nn3)CC2)n1 (stereo partly specified) | 56µM* | . | . | . | 19% | .
Cc1cc(=O)oc2cc(NC(=O)Cc3ccccc3F)ccc12 | . | . | 40µM* | . | . | .
Cc1ccc(OCc2cc(=O)n3c(-c4ccccc4)csc3n2)cc1 | ? | . | -18% | 5% | 29% | 5%[59 µM]
Oc1ccc(N=Cc2cccc(OCc3ccccc3)c2)cc1 | . | . | 67% | . | . | .
CC(C)(C)C(=O)Nc1c2c(nn1-c1ccc(F)cc1)CSC2 | -14% | 19% | -8% | -12% | 14%[57 µM] | 63%[59 µM]
CCOC(=O)C1=C(O)/C(=C/c2ccccn2)SC1=Nc1ccc(Cl)cc1 | -25% | 32µM* | 6% | -33% | 14% | -6%
Cn1c(=O)c2c(ncn2CCC(=O)Nc2cc(Cl)cc(Cl)c2)n(C)c1=O | . | . | 1% | . | . | .
SMILES | JMJD2A Tudor inh | Sfp inh | ALOX12 inh | BAZ2B block | HP1b binding inh | G9a block
COc1ccc(C(=O)NCC2(c3ccccc3)CCOCC2)cc1[N+](=O)[O-] | 32µM* | 16% | -9% | -2% | ? | 18%[59 µM]
CSc1cccc(NC(=O)CCc2ncc(-c3ccccc3)o2)c1 | . | . | 1% | . | . | .
CC(C)C(=O)Nc1sc2c(c1C#N)CCCCC2 | -12% | 32µM* | ? | 9% | 7% | -31%[59 µM]
COc1ccc(NC(=O)c2c(NCc3cccc(F)c3)sc3c2CCCC3)c(OC)c1 | ? | . | ? | 25µM* | ? | 10µM*
CC(=O)Nc1ccc(NC(=O)C2CCN(C(=O)C3CC(=O)N(c4ccc(C)cc4)C3)CC2)cc1 (stereo unspecified) | -9% | 14% | 2% | -14% | 3% | -2%
CCn1c(SCC(=O)c2ccc(OC)cc2)nnc1C(C)NC(=O)c1ccc(OC)cc1 (stereo unspecified) | -15% | -29% | 0% | -6% | 25% | 45µM*
Cn1c(=O)c(=O)n(C)c2cc(N3CCOCC3)c(NS(=O)(=O)c3ccc(F)c(Cl)c3)cc21 | -13% | 10% | ? | -4% | 57% | -41%[59 µM]
Nc1nc(N)nc(-c2ccc(Cl)cc2)n1 | -12% | 9% | 2% | 79µM* | 7% | -2%
COc1ccc(-n2ncc3c(NCCCOC(C)C)ncnc32)cc1 | -20% | . | ? | 2% | 40% | 4%[59 µM]
COc1ccc(Cl)cc1CO/N=C/c1cccc(OC)c1OC | . | . | 4% | . | . | .
O=C(NC1CCCCC1)O[C@@H]1CO[C@H]2[C@@H]1OC[C@@H]2n1nnnc1SCc1ccco1 | . | . | 3.5µM* | . | . | .

Source: PubChem BioAssay (National Center for Advancing Translational Sciences (NCATS))
